# Compound activity from PubChem BioAssay.
# Only a selection was taken, and hits are over-represented in it overall.
# mcGAS MS inh: mouse cGAS inhibition by mass spec; Q8C6L5; recombinant mouse cGAS, cGAMP by RapidFire MS; inhibition, % at 12.5 µM; 0.18% of 130,000 active;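 active means inhibition of cGAS enzyme activity at or above 60%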;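 further: enzyme stimulated by 45 bp dsDNA with ATP and GTP substrates; cGAMP share of summed cGAMP plus half ATP and half GTP signals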
# Target sequence (Q8C6L5 whole entry, looked up): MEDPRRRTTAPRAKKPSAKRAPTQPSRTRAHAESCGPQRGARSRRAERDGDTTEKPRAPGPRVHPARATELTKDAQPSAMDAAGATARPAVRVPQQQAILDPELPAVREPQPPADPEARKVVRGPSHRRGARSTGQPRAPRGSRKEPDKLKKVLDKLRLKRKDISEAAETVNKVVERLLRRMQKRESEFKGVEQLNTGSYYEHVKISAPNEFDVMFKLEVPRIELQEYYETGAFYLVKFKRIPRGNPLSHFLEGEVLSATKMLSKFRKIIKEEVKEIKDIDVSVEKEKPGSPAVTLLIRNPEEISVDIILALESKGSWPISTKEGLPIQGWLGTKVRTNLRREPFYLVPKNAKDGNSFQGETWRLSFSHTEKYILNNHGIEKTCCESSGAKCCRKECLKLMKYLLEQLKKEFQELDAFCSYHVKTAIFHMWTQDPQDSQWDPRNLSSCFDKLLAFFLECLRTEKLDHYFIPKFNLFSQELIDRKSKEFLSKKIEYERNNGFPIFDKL
# Active calls of the source: *; ! = repeats disagree.
SMILES,mcGAS MS inh
Cn1c(SCc2nnc(-c3cccc(Cl)c3)o2)n[nH]c1=O,-5.0
COc1cc(CSc2nnnn2-c2ccccc2)ccc1OC(F)F,-0.4
S=c1[nH]nc2c3cnn(-c4ccccc4)c3ncn12,-3.1
O=c1nc2n(c3ccccc13)CC/C2=C\c1c[nH]c2ccccc12,-9.8
Cn1nc(-c2cccnc2)c2c1NC(=O)CC2c1ccc2cccc(O)c2n1 (configuration not stated),-3.0
COc1cc(NCCC(=O)Nc2ccccc2OC)ncn1,-15.7
NC(=S)NN=Cc1c[nH]c2ccccc12,-2.0
CC(=O)c1cc(CC(=O)N2CCC(CN)C2)cs1 (configuration not stated),-10.8
COc1cccc(CNC(=O)Cc2c(Cl)cccc2Cl)c1,-5.8
CC(=O)c1ccc(NC(=O)c2ccc(Cl)s2)cc1,0.0
O=C(COc1ccc(Cl)c2ccccc12)Nc1ncccc1O,94.6*
Cc1cc(N2C(=O)c3oc4ccccc4c(=O)c3C2c2cccc(F)c2)no1 (configuration not stated),84.3*
CC(=O)Nc1ccc(NC(C(=O)N2CCCC2)c2ccccc2)cc1Cl (configuration not stated),2.6
COc1ccc(CNC(=O)CCC2CCCN(Cc3cccc4ncccc34)C2)c(OC)c1 (configuration not stated),-8.8
C=CCNC(=NCC1CCN(C(C)C)C1)NCCCOCC (configuration not stated),-18.2
Cc1cc(O)ccc1C(=O)O,-0.7
CC(C)c1nc(NC(=O)CS(=O)(=O)C2CCCC2)n(C)n1,-2.5
COc1cc(CN(C)Cc2oc(CO)cc(=O)c2O)ccc1OC(F)F,-30.6
CCOC(=O)c1cnc2nc(-c3ccccc3)[nH]n2c1=O,12.1
CCOC(=O)c1cc(C#N)c(SCC(=O)Nc2ccc3c(c2)OCO3)nc1C,-2.9
Cc1ccc(C2CC(=O)c3cn4nc(C)nc4nc3C2)cc1 (configuration not stated),-1.0
COC(=O)Oc1cc2oc(=O)sc2cc1Br,2.4
O=C(Cc1ccc(C(F)(F)F)cc1)Nc1ncccc1O,-4.3
Cc1cc(O)c(C=O)c2c1C(=O)Oc1c(C)c(O)c3c(c1O2)C(O)OC3=O (configuration not stated),84.6*
Cc1nn2cc(CNC(=O)CN3CCOc4ccccc4C3)nc2s1,-16.5
SMILES,mcGAS MS inh
O=C(CCc1nc2ccccc2[nH]1)N1CCc2c(ncnc2N2CCOCC2)C1,-10.4
COc1cc(C)c2c(c1C=O)Oc1c(c(C)c(O)c3c1C(O)OC3=O)OC2=O (configuration not stated),33.9
CCn1nnc2c(=S)nc[nH]c21,1.3
COc1ccc(N2CCN(C(=O)C3CC=CCC3C(=O)NC3CCCC(C)C3)CC2)cc1 (configuration not stated),9.3
S=c1nc(-c2ccccc2)c(-c2ccccc2)n[nH]1,-13.1
CCC1=NN2C(=N)/C(=C/c3cccs3)C(=O)N=C2S1,97.0*
CCCCC1C=CCN1C(=O)c1cccnc1N1CCOCC1 (configuration not stated),-10.3
CCn1c(C)cc(O)c(C(c2cccs2)N2CCC(C)CC2)c1=O (configuration not stated),-6.5
CC(C)=NNc1nc(Cl)c(C#N)c(Cl)c1Cl,74.5*
Nc1c(-c2ccccc2)cnn1-c1ccc([N+](=O)[O-])cc1,-31.1
Cc1ccc(-c2ccnc(NC(C)Cc3ncccc3C)n2)c(C)n1 (configuration not stated),-7.2
CC(C)c1nc(NC(=O)c2[nH]ncc2Br)n(C)n1,93.7*
O=C1C=CC2C3C(=O)N(c4ccccc4)C(=O)C3C1N2c1ccccc1 (configuration not stated),92.0*
Cc1nnc(NC(=O)c2ccc(S(=O)(=O)Nc3cccc(C(F)(F)F)c3)o2)s1,75.6*
O=C(COC(=O)c1cc(Br)c(Br)s1)NCC(F)(F)F,-10.9
Nc1ccc2c(c1N)C(=O)c1ccccc1C2=O,3.9
CCC(c1cccnc1)N(C)C(=O)c1ccc2c(c1)N(C)C(=O)CO2 (configuration not stated),-3.2
N=C1/C(=C/c2cccs2)C(=O)N=C2SC(Cc3ccccc3)=NN12,-10.8
COc1cc([N+](=O)[O-])ccc1N=Cc1nc(-c2ccccc2F)oc1O,-10.6
CC1=C(c2ccccc2)[N+](=O)C(C)(c2ccc(Br)cc2)N1[O-] (configuration not stated),73.3*
CN(CCOc1ccccc1)C(=O)c1cc2ccccc2oc1=O,-6.8
COC(=O)CSC1=NS(=O)(=O)c2ccccc2N1,-3.3
